Test results from PubChem BioAssay AID1832 (Broad Institute, 2009).
Out of some 300,000 compounds screened, about 1,100 (0.37%) were called active. This is one part of a sample in which actives are shown more often than they occur. Values without a mark were called inactive.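 How the source made its calls: active means inhibition past about -25% in most replicates, and total fluorescence under double the plate's negative control median (limit read from the data); inconclusive means replicates evenly split on the limit, or fluorescence at least double controls; inactive means too little inhibition in most replicates.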

Each molecule was assayed against Zinc finger protein mex-5 (Caenorhabditis elegans) (UniProt Q9XUB2) (assay: MEX-5 zinc finger RNA-binding disruptors – biochemical, C. elegans, fluorescence polarization, MLPCN library, primary screen (AID 1832;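 further: 0% = DMSO and -100% = 5 µM competing unlabeled TCR2 RNA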)). Details: MEX-5/FITC-TCR2 RNA binding, at 10 µM, stronger effect = lower value.
Zinc finger protein mex-5 (Caenorhabditis elegans), sequence (Q9XUB2 whole entry, looked up): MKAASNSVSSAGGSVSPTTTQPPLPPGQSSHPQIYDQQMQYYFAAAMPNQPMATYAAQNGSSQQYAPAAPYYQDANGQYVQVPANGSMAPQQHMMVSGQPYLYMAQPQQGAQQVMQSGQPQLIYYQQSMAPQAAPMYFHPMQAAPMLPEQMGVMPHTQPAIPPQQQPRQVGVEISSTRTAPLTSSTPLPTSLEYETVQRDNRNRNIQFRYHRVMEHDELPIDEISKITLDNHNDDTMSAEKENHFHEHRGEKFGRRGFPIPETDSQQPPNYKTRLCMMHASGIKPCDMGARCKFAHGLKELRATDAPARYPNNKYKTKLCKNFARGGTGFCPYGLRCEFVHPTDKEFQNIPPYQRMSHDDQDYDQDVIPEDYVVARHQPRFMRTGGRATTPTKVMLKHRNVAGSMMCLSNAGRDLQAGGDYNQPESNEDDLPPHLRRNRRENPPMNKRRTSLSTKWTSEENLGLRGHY
With `COc1ccc(CC(=O)NCc2nnc(SCC(=O)Nc3ncc(C)s3)n2C)cc1` the activity score (negative = inhibition of binding) was 0.258%.
With `COC(=O)NNC1=CC(=O)CC(C)(C)C1` the activity score (negative = inhibition of binding) was -6.29%.
With `O=C(C1=C(O)C(=O)N(Cc2ccccc2)C1c1ccco1)c1ccco1` (configuration not stated) the activity score (negative = inhibition of binding) was 0.4%.
For `COc1ccc(-c2nc(CS(=O)CC(=O)NCc3ccccc3)c(C)o2)cc1OC` (configuration not stated), the activity score (negative = inhibition of binding) was 2.34%.
With `COc1ccc(NS(=O)(=O)c2cccc3nsnc23)cc1Cl` the activity score (negative = inhibition of binding) was 1.95%.
`O=C(Nc1ccc(C(=O)N2CCCCC2)cc1)c1cccc([N+](=O)[O-])c1` showed an activity score (negative = inhibition of binding) of 1.72%.
`CCN(CC)CCOc1ccc2c(c1)C(=NNC(=O)c1ccccn1)c1cc(OCCN(CC)CC)ccc1-2` gave an activity score (negative = inhibition of binding) of -21.9%.
`CC1CC(C)CN(c2ccc(S(=O)(=O)N3CCOCC3)cc2)C1` (configuration not stated) was tested, and the activity score (negative = inhibition of binding) was -0.658%.
In the case of `CCN1CC=C2C(C#N)=C(N)C(C#N)(C#N)[C@H](c3ccoc3)[C@H]2C1`, the activity score (negative = inhibition of binding) is reported as -84.8% (active).
`CN(C)Cc1c(O)ccc2occ(C(O)c3ccccc3)c12` (configuration not stated) showed an activity score (negative = inhibition of binding) of 1.82%.
With `COC(=O)c1ccc(NC(=S)Nc2cccc(C)n2)cc1` the activity score (negative = inhibition of binding) was -0.058%.
Molecule `Nc1nnn(CC(=O)N/N=C/c2ccccc2)n1` has an activity score (negative = inhibition of binding) of -0.796%.
For `CCn1c(/C=C/c2ccc([N+](=O)[O-])o2)nc2ccccc2c1=O`, the activity score (negative = inhibition of binding) was -34.2% (active).
Work on `O=C(N/N=C/c1ccc([N+](=O)[O-])cc1)C(=O)N1CCCC1` yielded an activity score (negative = inhibition of binding) of -0.216%.
Molecule `COc1ccc(CNC(=O)C(Cc2ccccc2)n2cccc2)cc1` (configuration not stated) has an activity score (negative = inhibition of binding) of 2.2%.
`COc1ccc(CCn2c(NN=C3CCCC3)nc3c2c(=O)[nH]c(=O)n3C)cc1` showed an activity score (negative = inhibition of binding) of 1.31%.
`CCCCC1N2CC3([N+](=O)[O-])CN1CC([N+](=O)[O-])(C2)C3(C)C` (configuration not stated) gave an activity score (negative = inhibition of binding) of -0.199%.
Molecule `COc1cc(/C=C2/C(=O)ON=C2C)ccc1OCc1cccc(F)c1` has an activity score (negative = inhibition of binding) of -9.55%.
For `COc1cccc(NC(=O)C(=O)c2cn(CC(=O)N3CCOCC3)c3ccccc23)c1`, the activity score (negative = inhibition of binding) was -27.9% (active).
In the case of `NS(=O)(=O)c1ccc(-c2ccc(/C=C3\SC(=O)NC3=O)o2)cc1`, the activity score (negative = inhibition of binding) is reported as -76.4% (active).
For `Oc1[nH]c2ccc(Br)cc2c1N=Nc1nn[nH]n1`, the activity score (negative = inhibition of binding) was -74.2% (active).
With `Brc1ccc(C2=CC(c3ccco3)n3ncnc3N2)cc1` (configuration not stated) the activity score (negative = inhibition of binding) was -46.2% (active).
`O=C(CCCN1C(=O)/C(=C\c2ccco2)SC1=S)Nc1cccc2ccccc12` was tested, and the activity score (negative = inhibition of binding) was -4.74%.
With `Cc1ccccc1NC(=S)NC(=O)Cc1ccc(Cl)cc1` the activity score (negative = inhibition of binding) was 0.984%.
In the case of `CC(C)[C@H](NC(=O)N1c2ccccc2NC(=O)[C@@H]1C(C)C)C(=O)N[C@H](C(=O)O)c1ccccc1`, the activity score (negative = inhibition of binding) is reported as 1.76%.
`COc1ccc(/C=C2\SC(=S)N(CCCC(=O)NC3CCCC3)C2=O)cc1OC` was tested, and the activity score (negative = inhibition of binding) was -48.2% (active).
`COC(=O)C1=C(C)Nc2ncnn2C1c1ccco1` (configuration not stated) was tested, and the activity score (negative = inhibition of binding) was 0.833%.
With `CSc1nnc(SCc2nc3sc(C(=O)O)c(C)c3c(=O)[nH]2)s1` the activity score (negative = inhibition of binding) was -39.1% (active).
`COCC(=O)N=Nc1c(O)[nH]c2ccccc12` was tested, and the activity score (negative = inhibition of binding) was -1.5%.
For `COc1ccc(Nc2nc(-c3cccnc3)nc3ccccc23)cn1`, the activity score (negative = inhibition of binding) was -55.5% (active).
`O=C(NCc1nnc(SCC(=O)N2CCC(Cc3ccccc3)CC2)o1)c1ccco1` gave an activity score (negative = inhibition of binding) of -1.62%.
`COc1cc(S(=O)(=O)N2CCN=C2c2ccccc2)ccc1Cl` gave an activity score (negative = inhibition of binding) of 3.19%.
With `Cc1cc(C(=O)Nc2c(C)n(C)n(-c3ccccc3)c2=O)cs1` the activity score (negative = inhibition of binding) was 2.16%.
`O=C(COC(=O)CCOc1ccccc1)Nc1cc(S(=O)(=O)N2CCCCC2)ccc1Cl` gave an activity score (negative = inhibition of binding) of -0.682%.
`CCN(Cc1ccccc1)C(=O)CCS(=O)(=O)c1ccc2c(c1)oc(=O)n2C` was tested, and the activity score (negative = inhibition of binding) was -0.201%.
`CC(Cc1ccccc1)C(=O)N(C)Cc1ccccc1` (configuration not stated) gave an activity score (negative = inhibition of binding) of 2.02%.
With `O=C(O)CCn1cc(/C=C/C(=O)c2ccc(Cl)cc2)c(-c2cccc(Br)c2)n1` the activity score (negative = inhibition of binding) was -3.47%.
`Cc1cc([N+](=O)[O-])ccc1NC(=O)c1ccc(NC(=O)C(C)C)cc1` gave an activity score (negative = inhibition of binding) of 0.662%.
For `CN1C(=O)/C(=C/c2ccco2)SC1=Nc1cccc(C(=O)O)c1`, the activity score (negative = inhibition of binding) was -30.7% (active).
`COc1cccc(-c2nc(CS(=O)CC(=O)NCc3ccc(F)cc3)c(C)o2)c1` (configuration not stated) showed an activity score (negative = inhibition of binding) of 0.156%.
With `COc1ccc(/C=C2\SC(=S)N(CCC(=O)Nc3cccc(C(=O)O)c3)C2=O)cc1OC` the activity score (negative = inhibition of binding) was -1.23%.
In the case of `CCCc1nnc(NC(=O)CCC(=O)N2CCN(S(=O)(=O)c3ccc(OC)cc3)CC2)s1`, the activity score (negative = inhibition of binding) is reported as 2.03%.
Work on `C=CCn1cc(Cl)cc(C(=O)Nc2ccccc2)c1=O` yielded an activity score (negative = inhibition of binding) of -0.689%.
`CCCCn1nc(C(=O)Nc2ccc(S(=O)(=O)Nc3ncccn3)cc2)c2ccccc2c1=O` was tested, and the activity score (negative = inhibition of binding) was 2.51%.
`Cc1ccc(Cl)cc1-c1ccc(/C=N/n2cnnc2)o1` was tested, and the activity score (negative = inhibition of binding) was 0.0863%.
For `CCN1C(=NCC(C)C)N[C@@H](CCc2ccccc2)[C@H](C(=O)NCC(C)C)[C@H]1C`, the activity score (negative = inhibition of binding) was 0.663%.
Molecule `C[C@@H](C(=O)Nc1ccc2ccccc2c1)[C@@H]1C[C@@]1(C)[C@@H](NC(=O)c1cccnc1)c1ccccc1` has an activity score (negative = inhibition of binding) of 2.99%.
With `Cc1c(C=O)c2ccccc2n1CC(=O)O` the activity score (negative = inhibition of binding) was -1.11%.
`O=C(C1=C(O)C(=O)N(Cc2ccccc2)C1c1cccnc1)c1ccco1` (configuration not stated) gave an activity score (negative = inhibition of binding) of -1.21%.
`O=C(CN1C(=O)c2cccnc2Oc2ccc(Cl)cc21)Nc1ccc(F)cc1` showed an activity score (negative = inhibition of binding) of -1.82%.
With `Cc1cccc(N=Nc2c(C)[nH]n(-c3ccccc3)c2=O)c1` the activity score (negative = inhibition of binding) was -1.5%.
For `O=C(COc1ccc(Cl)cc1Cl)N/N=C/c1ccccn1`, the activity score (negative = inhibition of binding) was 4.25%.
Work on `O=C(Nc1cccc2c1N(C(=O)c1ccco1)CCC2)c1ccco1` yielded an activity score (negative = inhibition of binding) of -0.00473%.
In the case of `Cc1cc(/C=C2\SC(=O)N(C)C2=O)c(C)n1-c1cccc(C(=O)O)c1`, the activity score (negative = inhibition of binding) is reported as -1.93%.
In the case of `COc1ccccc1OCCOc1ccc(/C=C2\C(=N)N3N=C(C)SC3=NC2=O)cc1`, the activity score (negative = inhibition of binding) is reported as 0.998%.
Work on `Cc1cc(NC(=O)CSc2nc(=O)cc(N)n2-c2ccc(F)cc2)no1` yielded an activity score (negative = inhibition of binding) of 3.29%.
`Cc1cccc(NC(=O)c2nc(S(=O)(=O)Cc3ccccc3)ncc2Cl)c1` showed an activity score (negative = inhibition of binding) of 2.04%.
